From PubChem BioAssay (NCI)
The panel holds about 83,000 compounds, 20% with a hit somewhere; the sample as a whole holds those more often.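 The endpoint reported here, percent growth, reads 100 for growth as untreated, 0 for no net growth and -100 for all cells dead.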 Active and inactive are the calls of the source. Rule for the calls: active = growth percent below 10; inactive = the rest.

How the values were obtained:
Assay in all cases: NCI-60 one-dose screen, 48 h (100 = growth as untreated, 0 = no growth, -100 = all killed)
Settings in all cases: 10 µM unless noted
SR leukemia = system: SR leukemia
OVCAR-8 ovarian = system: OVCAR-8 ovarian
OVCAR-5 ovarian = system: OVCAR-5 ovarian
OVCAR-4 ovarian = system: OVCAR-4 ovarian
IGROV1 ovarian = system: IGROV1 ovarian
OVCAR-3 ovarian = system: OVCAR-3 ovarian
HS 578T breast = system: HS 578T breast
NCI/ADR-RES ovarian = system: NCI/ADR-RES ovarian
SK-OV-3 ovarian = system: SK-OV-3 ovarian

Measured: growth

COc1cc(-c2ccc(-c3ccc(C(=N)N)nc3)s2)cc(OC)c1OC
active: SR leukemia 6.31% | OVCAR-3 ovarian -41.9%
inactive: OVCAR-8 ovarian 57.2% | OVCAR-5 ovarian 81% | OVCAR-4 ovarian 60.9% | IGROV1 ovarian 62.5% | HS 578T breast 64.4% | NCI/ADR-RES ovarian 78.6%

COc1ccc(/C=C(\C#N)n2nnc3ccccc32)cc1
inactive: SR leukemia 27% | OVCAR-4 ovarian 35.1%
active: OVCAR-5 ovarian -13.4% | IGROV1 ovarian 7.84% | OVCAR-3 ovarian -66.4% | HS 578T breast -0.28% | NCI/ADR-RES ovarian 0.0544%

N#C/C(=C\c1ccc2c(c1)OCO2)n1nnc2ccccc21
inactive: SR leukemia 28% | OVCAR-8 ovarian 17.7% | OVCAR-4 ovarian 34.2%
active: OVCAR-5 ovarian -17.5% | IGROV1 ovarian 4.33% | OVCAR-3 ovarian -69% | HS 578T breast -4.27% | NCI/ADR-RES ovarian 6.26%

O=C1Nc2ccccc2/C1=N/N=C/c1ccc(OC2OC(CO)C(O)C(O)C2O)cc1 (centres undefined)
inactive: SR leukemia 116% | OVCAR-8 ovarian 102% | OVCAR-5 ovarian 98.2% | OVCAR-4 ovarian 115% | IGROV1 ovarian 116% | OVCAR-3 ovarian 113% | HS 578T breast 98.9% | NCI/ADR-RES ovarian 106%

N#C/C(=C\c1ccc(Br)cc1)n1nnc2cc(Cl)c(Cl)cc21
active: OVCAR-3 ovarian 5.17%
inactive: SR leukemia 10% | OVCAR-5 ovarian 46.2% | OVCAR-4 ovarian 21.6% | IGROV1 ovarian 23.3% | HS 578T breast 51.3%

COc1ccc(OC)c(C(=O)Nc2cccc(-c3cc(=O)c4ccccc4o3)c2)c1
inactive: SR leukemia 80% | OVCAR-8 ovarian 63.3% | OVCAR-5 ovarian 95.4% | SK-OV-3 ovarian 52.6% | IGROV1 ovarian 104% | OVCAR-3 ovarian 110% | HS 578T breast 68.3% | NCI/ADR-RES ovarian 80.2%

O=C(CC12CC3CC(CC(C3)C1)C2)NCCOCCOCCOCCNC(=O)c1cc2c(o1)C(=O)c1ccccc1C2=O
active: SR leukemia 7.13% | OVCAR-5 ovarian -87.9% | OVCAR-4 ovarian -95.9% | IGROV1 ovarian -10.8% | OVCAR-3 ovarian -42.9% | HS 578T breast -27.2% | NCI/ADR-RES ovarian -15%
inactive: OVCAR-8 ovarian 12.4%

CCn1c(Sc2nnc(NC(=O)CCN3CCCC3)s2)nc2c1c(=O)n(C)c(=O)n2C
inactive: SR leukemia 111% | OVCAR-8 ovarian 103% | OVCAR-5 ovarian 98.3% | OVCAR-4 ovarian 105% | IGROV1 ovarian 115% | OVCAR-3 ovarian 109% | HS 578T breast 100% | NCI/ADR-RES ovarian 109%

N#C/C(=C\c1ccc(Br)cc1)n1nnc2ccccc21
active: OVCAR-5 ovarian 7.66% | OVCAR-4 ovarian 6.76% | IGROV1 ovarian 1.96% | OVCAR-3 ovarian -31.8% | NCI/ADR-RES ovarian -6.66%
inactive: SR leukemia 11.7% | OVCAR-8 ovarian 17.3% | HS 578T breast 19.4%

Cl.[Pt].[c-]1ccccc1-c1ccccn1.c1ccc(P(c2ccccc2)C([PH+](c2ccccc2)c2ccccc2)[PH+](c2ccccc2)c2ccccc2)cc1
inactive: SR leukemia 20.4% | OVCAR-8 ovarian 15.6% | OVCAR-5 ovarian 22.7% | IGROV1 ovarian 17.2% | OVCAR-3 ovarian 11.6% | NCI/ADR-RES ovarian 60.7%
active: HS 578T breast 7.92%

CN1CCN(C2=C(Cl)C(=O)c3ccccc3C2=O)CC1
inactive: SR leukemia 24.3% | OVCAR-5 ovarian 119% | OVCAR-4 ovarian 84% | SK-OV-3 ovarian 102% | IGROV1 ovarian 60.7% | HS 578T breast 27.8% | NCI/ADR-RES ovarian 69.8%

Cc1cc(-c2noc(C(F)(F)F)n2)ccc1N1CCN(c2cc(C(=O)N(C)C)no2)CC1
inactive: SR leukemia 52.9% | OVCAR-8 ovarian 68.1% | OVCAR-5 ovarian 102% | OVCAR-4 ovarian 64.9% | IGROV1 ovarian 92.1% | OVCAR-3 ovarian 83.9% | HS 578T breast 89.1% | NCI/ADR-RES ovarian 69.5%

O=C(CC12CC3CC(CC(C3)C1)C2)NCCOCCOCCNC(=O)c1cc2c(o1)C(=O)c1ccccc1C2=O
active: SR leukemia 9.52% | OVCAR-8 ovarian -2.31% | OVCAR-5 ovarian -96.9% | OVCAR-4 ovarian -99.1% | IGROV1 ovarian -43.9% | OVCAR-3 ovarian -40.8% | HS 578T breast -24.6% | NCI/ADR-RES ovarian -24.6%

Cc1ccc(/C=C(\C#N)n2nnc3cc(Cl)c(Cl)cc32)cc1
inactive: SR leukemia 17.3% | OVCAR-8 ovarian 14.8% | OVCAR-5 ovarian 13.3% | IGROV1 ovarian 12.2% | HS 578T breast 11.7%
active: OVCAR-3 ovarian -35.2% | NCI/ADR-RES ovarian -25.5%

CN1C(=O)CCC(N2C(=O)c3cccc(NCCOCCOCCNC(=O)c4cc5c(o4)C(=O)c4ccccc4C5=O)c3C2=O)C1=O (centres undefined)
active: SR leukemia 7.99% | OVCAR-8 ovarian 2.72% | OVCAR-5 ovarian -85.5% | OVCAR-4 ovarian -95.3% | IGROV1 ovarian -20.1% | OVCAR-3 ovarian -44.7% | HS 578T breast -22.8%
inactive: NCI/ADR-RES ovarian 45.1%

COc1cc2cc(Oc3ccc(NC(=O)Nc4cc(C(F)(F)F)cc(C(F)(F)F)c4)cc3)c(C)nc2cc1OCCN1CCCCC1
active: SR leukemia -29.5% | OVCAR-8 ovarian -48.1% | OVCAR-5 ovarian -65.9% | IGROV1 ovarian -78.4% | OVCAR-3 ovarian -91.4% | HS 578T breast -44.1% | NCI/ADR-RES ovarian -66.9%

O[C@H]1CO[C@H]2[C@@H]1OC[C@@H]2Oc1ccc(Nc2ccnc(Nc3ccc(O[C@H]4CO[C@H]5[C@@H]4OC[C@@H]5O)c(Cl)c3)n2)cc1Cl
active: IGROV1 ovarian -2.78% | HS 578T breast -2.86%
inactive: SR leukemia 12.2% | OVCAR-5 ovarian 27.6% | OVCAR-4 ovarian 19.8% | SK-OV-3 ovarian 19.1% | OVCAR-3 ovarian 13.6% | NCI/ADR-RES ovarian 74.1%

N=C(N)c1ccc(-c2ccc(-c3ccc(Cl)c(Cl)c3)o2)cc1
active: SR leukemia -14.5% | OVCAR-8 ovarian 1.38% | OVCAR-4 ovarian -13.1% | IGROV1 ovarian -64.6% | OVCAR-3 ovarian -42.2%
inactive: OVCAR-5 ovarian 39.9% | HS 578T breast 70.9% | NCI/ADR-RES ovarian 35.1%

Nc1c(C(=O)Nc2ccccc2)sc2nc3c(cc12)CCCCCC3
inactive: SR leukemia 12.6% | OVCAR-8 ovarian 16.4% | OVCAR-5 ovarian 15.3% | IGROV1 ovarian 15.3% | HS 578T breast 22.8%
active: SK-OV-3 ovarian -4.37% | OVCAR-3 ovarian -34.8% | NCI/ADR-RES ovarian 1.41%

O=C1Nc2ccccc2/C1=N/N=C/c1c[nH]c2ccccc12
inactive: SR leukemia 67% | OVCAR-8 ovarian 70.4% | OVCAR-5 ovarian 81.6% | OVCAR-4 ovarian 59.9% | IGROV1 ovarian 35.7% | OVCAR-3 ovarian 69.5% | HS 578T breast 15% | NCI/ADR-RES ovarian 91%

NS(=O)(=O)Oc1ccc(-c2sc3cc(O)ccc3c2C(=O)c2ccc(OCCN3CCCCC3)cc2)cc1
active: SR leukemia 4.91%
inactive: OVCAR-8 ovarian 63.9% | OVCAR-5 ovarian 87.2% | OVCAR-4 ovarian 58.4% | IGROV1 ovarian 75.6% | OVCAR-3 ovarian 62.6% | HS 578T breast 37.8% | NCI/ADR-RES ovarian 80.4%

O=C(NCCOCCOCCOCCNC(=O)c1cc2c(o1)C(=O)c1ccccc1C2=O)NC12CC3CC(CC(C3)C1)C2
inactive: SR leukemia 14.8%
active: OVCAR-5 ovarian -69.9% | OVCAR-4 ovarian -72.8% | IGROV1 ovarian 6.23% | OVCAR-3 ovarian -32% | HS 578T breast -30.3% | NCI/ADR-RES ovarian 8.9%

N=C(N)c1ccc(-c2ccc(-c3ccc(Cl)cc3Cl)o2)nc1
inactive: OVCAR-5 ovarian 77.2% | OVCAR-4 ovarian 22.6% | IGROV1 ovarian 25.4% | NCI/ADR-RES ovarian 71.6%
active: SR leukemia 1.87% | OVCAR-8 ovarian 1.36% | OVCAR-3 ovarian -3.34% | HS 578T breast -15.2%

Cl.Fc1c[c-]c(-c2ccccn2)c(F)c1.[Pt].c1ccc([PH+](C[PH+](c2ccccc2)c2ccccc2)c2ccccc2)cc1
active: SR leukemia -25.4% | OVCAR-8 ovarian -19.6% | OVCAR-5 ovarian -81.8% | OVCAR-4 ovarian -93.4% | IGROV1 ovarian -75.9% | OVCAR-3 ovarian -93.8% | HS 578T breast -25.2% | NCI/ADR-RES ovarian -38.8%

Cl.Fc1c[c-]c(-c2ccccn2)c(F)c1.[Pt].c1ccc([PH+](c2ccccc2)c2ccccc2[PH+](c2ccccc2)c2ccccc2)cc1
active: SR leukemia -6.47% | OVCAR-8 ovarian -44.5% | OVCAR-5 ovarian -94.3% | OVCAR-4 ovarian -97.3% | IGROV1 ovarian -77.9% | OVCAR-3 ovarian -96.4% | HS 578T breast -50.3% | NCI/ADR-RES ovarian -35.5%

O=C1Nc2ccc(Cl)cc2/C1=N/N=C/c1c[nH]c2ccccc12
inactive: SR leukemia 75.2% | OVCAR-8 ovarian 76% | OVCAR-5 ovarian 89.8% | OVCAR-4 ovarian 67.8% | IGROV1 ovarian 42.7% | OVCAR-3 ovarian 76.5% | HS 578T breast 22% | NCI/ADR-RES ovarian 98.1%

Cc1[nH]c(-c2nc3ccccc3[nH]2)c(C)c1C(=O)N1CCc2sccc2C1
inactive: SR leukemia 97.7% | OVCAR-8 ovarian 91.2% | OVCAR-5 ovarian 83.5% | OVCAR-4 ovarian 83.3% | IGROV1 ovarian 98.5% | OVCAR-3 ovarian 95% | HS 578T breast 87.7% | NCI/ADR-RES ovarian 93.2%

COc1ccc(-c2nnc(-c3ccc4c(c3)nc(-c3ccccc3)n4C3CCCCC3)o2)cc1
inactive: SR leukemia 58.3% | OVCAR-8 ovarian 30.8% | OVCAR-5 ovarian 95.4% | SK-OV-3 ovarian 84.2% | IGROV1 ovarian 89.4% | OVCAR-3 ovarian 43% | HS 578T breast 103% | NCI/ADR-RES ovarian 40.1%

O=C(NCCOCCOCCNc1cccc2c1C(=O)N(C1CCCNC1=O)C2=O)c1cc2c(o1)C(=O)c1ccccc1C2=O (centres undefined)
active: OVCAR-8 ovarian 3.33% | OVCAR-5 ovarian -84.5% | OVCAR-4 ovarian -98.1% | IGROV1 ovarian -15.4% | OVCAR-3 ovarian -25% | HS 578T breast -22.2%
inactive: SR leukemia 13.3% | NCI/ADR-RES ovarian 48.6%
